In PubChem BioAssay (NCI):
Compounds without any hit were thinned out: in the full panel of roughly 83,000, 20% have a hit.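 In brief: 96-well plates, 48 h treatment, single concentration, percent growth endpoint.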 Unmarked numbers belong to inactive results. Calls of active or inactive are those of the source. How the source made its calls: active means growth percent below 10; inactive means the rest.

Each compound was assayed on HL-60(TB) leukemia (assay: NCI-60 one-dose screen, 48 h (100 = growth as untreated, 0 = no growth, -100 = all killed)). Details: 10 µM unless noted.

SMILES	growth
S=c1c2ccccc2nc2n1CCc1c-2[nH]c2ccccc12	98%
O=C(c1ccc(Cl)cc1)C1[C@H](c2ccccc2Cl)[C@@H](c2ccccc2)NC12C(=O)Nc1ccc(Br)cc12 (some centres not stated)	-43.7% (active)
O=C(NO)c1ccc(-c2nc3ccc4[nH]ncc4c3c3c2CCCC3)cc1	-18.7% (active)
Clc1cccc(N/N=C/c2c[nH]c3ccccc23)n1	13.8%
Cc1ccc(Cl)cc1NC(=O)N/C(N)=N/c1nc2ccccc2s1	-44.9% (active)
Cn1cc(/C=N/Nc2cccc(Cl)n2)c2ccccc21	56.6%
Cc1nc(Nc2ccccn2)sc1C1=NNC(c2ccccc2F)C1 (configuration not stated)	4.96% (active)
CCOc1ccc2ncc(C#Cc3cncc(C(=O)Nc4ccc(CN5CCN(C)CC5)c(C(F)(F)F)c4)c3)n2n1	1.2% (active)
CC[C@]12C=CCN3CC[C@@]4(c5ccc(OC)cc5N(C)[C@H]4[C@@](O)(C(=O)OC)[C@@H]1OC(=O)CCC[P+](c1ccc(OC)cc1)(c1ccc(OC)cc1)c1ccc(OC)cc1)[C@@H]32	-39.7% (active)
O=C(CSc1nnc(-c2c[nH]c3ccccc23)n1-c1ccccc1)c1ccccc1	87.2%
COc1cccc(/C=C/c2nc3ccccc3c(=O)n2CC(=O)Nc2ccc(Cl)cc2)c1	115%
COc1ccc(C2N(c3ccc(Br)cc3)N=C(C(C)=O)N2[C@H]2[C@H](OC(C)=O)O[C@H](COC(C)=O)[C@@H](OC(C)=O)[C@@H]2OC(C)=O)cc1 (some centres not stated)	23.7%
N#CC1=C(c2ccco2)Nc2c(c(-c3ccccc3)nn2-c2ccccc2)C12C(=O)Nc1ccc(Cl)cc12 (configuration not stated)	43.8%
Cc1cc2nc3c([nH]c2cc1C)c1ccc(=O)cc1n3CCN(C)C	16.8%
Cc1nc(Nc2ncc(C(=O)Nc3c(C)cccc3Cl)s2)cc(N2CCN(CCCNC(=O)COc3ccc(C4CCC(=O)NC4=O)cc3)CC2)n1 (configuration not stated)	76.3%
COc1ccc(N=Nc2c(N)nn3c(N)c(C#N)c(-c4ccccc4)nc23)cc1	80.8%

SMILES	growth
N#Cc1c(-c2cccc3ccccc23)cc(-c2cccc(OCC(=O)O)c2)[nH]c1=O	82.2%
CCN1CCN(Cc2ccc(C(=O)Nc3cccc(Nc4ccc5c(OC)cccc5n4)c3)cc2C(F)(F)F)CC1	-57.1% (active)
COc1cc(/C=C/C(=O)c2ccc(S(=O)(=O)NCCNc3nc(Nc4ccc(F)cc4)nc(N(C)C)n3)cc2)cc(OC)c1OC	-4.97% (active)
C#CCOc1cc(N(CC)CC)ccc1C(C(=O)NC(C)(C)C)N(C(=O)C1CCc2cc(F)ccc2O1)c1ccc(Br)cc1 (configuration not stated)	44.7%
CC1CC(c2ccc(N(C)C)cc2)=NN1c1nc(O)c(C2=c3cc(Br)ccc3=NC2=O)s1 (configuration not stated)	68.7%
Cc1ccc2nc(COc3ccc(C(=O)NNC(=S)NCCc4ccccc4)cc3)[nH]c2c1	99.7%
CN(C)CCOc1ccc(C(=O)C2[C@H](c3ccc(Cl)cc3)[C@@H](c3ccccc3)NC23C(=O)Nc2ccccc23)cc1 (some centres not stated)	35.1%
Cc1ccc(C(=O)CSc2nc3ccc(F)cc3c(=O)n2-c2ccc(Cl)cc2)cc1	117%
CCOc1ccccc1[C@H]1C(C(=O)c2ccc(Cl)cc2)C2(N[C@@H]1c1ccccc1)C(=O)Nc1ccc(Cl)cc12 (some centres not stated)	18.2%
CC(C)CCNC(=O)N/C(N)=N/c1nc2ccccc2s1	55.6%
CCCCSc1nc(Nc2ccc(/C(C)=N/NC(N)=S)cc2)c(C#N)c(-c2ccc(OC)cc2)n1	92.2%
C/C(=C\c1ccc(O)cc1O)c1ccc2ccc(O)cc2[o+]1	63.2%
O=C1NC(=NC23CC4CC(CC(C4)C2)C3)N/C1=C\c1ccc2ncccc2c1	-11.2% (active)
COc1cc2c(c(OC)c1OC)C(=O)CC(c1cccc(NC(=O)c3cc(NC(=O)[C@H](CO)NC(=O)OC(C)(C)C)ccc3Cl)c1)O2 (some centres not stated)	36.6%
COc1cc(C2CC(c3ccc(S(=O)(=O)NCCNc4nc(Nc5ccc(F)cc5)nc(N(C)C)n4)cc3)=Nc3c(N)nc(N)nc3N2)cc(OC)c1OC (configuration not stated)	80.3%
COc1ccc(N2N=C(c3ccc4c(c3)OCO4)CC2c2cccc(NC(=O)CCNS(=O)(=O)c3ccc(Cl)cc3)c2)cc1 (configuration not stated)	34.4%
